In all, about 33,000 sequences were measured (“E-score (-0.5 to 0.5)”: median about -0.017, highest 2% from about 0.3 on). Many of the other results were omitted from the sample, so the highest values are more common in it than they were.

This assay concerns the target T1, Sut1 (UniProt P53032).
T1 sequence: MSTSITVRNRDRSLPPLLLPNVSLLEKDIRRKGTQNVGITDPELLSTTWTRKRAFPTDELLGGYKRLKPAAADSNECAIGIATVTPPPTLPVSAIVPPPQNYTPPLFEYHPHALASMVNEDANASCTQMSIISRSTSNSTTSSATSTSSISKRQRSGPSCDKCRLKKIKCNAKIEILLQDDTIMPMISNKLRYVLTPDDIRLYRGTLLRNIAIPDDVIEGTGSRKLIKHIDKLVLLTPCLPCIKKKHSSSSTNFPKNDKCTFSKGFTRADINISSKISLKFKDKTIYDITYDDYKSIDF
The assay can be described thus: PBM E-score (8-mer binding enrichment) (E-score (-0.5 to 0.5)); higher = stronger / more preferred TF binding. The settings on record: protein concentration: 200 nM; construct: GST-full length. As to the method: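 Universal 'all 10-mer' protein binding microarrays (Agilent AMADID 015681) probed with GST-tagged S. cerevisiae TFs (full-length or DBD) made by in vitro transcription/translation (PURExpress), about 100-200 nM. Bound TF was detected with fluorescent anti-GST. Each ungapped 8-mer (which stands for itself and its reverse complement) is scored by the PBM enrichment score (E-score), a modified Wilcoxon-Mann-Whitney statistic from -0.5 to +0.5, computed with the Universal PBM Analysis Suite. Scale: above 0.35 generally sequence-specific binding.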
For CGCCCTTC, the “PBM E-score” value was -0.0609.
Consider GGCCGGTA, for which the “PBM E-score” value is 0.0132.
Turning to AGCCACCG, the “PBM E-score” value is -0.122.
Regarding GTCGGAGA, the “PBM E-score” value turned out to be 0.325.
To AGGCCTTA belongs -0.127; to ACACTCCG, 0.438.
Turning to GGAGTAAC, the “PBM E-score” value is 0.258.
On to TAAGCATA, for which the “PBM E-score” value is 0.122.
As for ATAAAGAA, the figure is 0.19; as for ATATAGAT, 0.272.
To CCCTACCG belongs -0.233; to CGACGGGC, -0.197.
Take CGCCGGTC: the “PBM E-score” value is -0.0721.
For TATAAAAA, the “PBM E-score” value worked out at 0.318.
Consider CCACTCCA, for which the “PBM E-score” value is -0.174.
As for CCGGAACA, the figure is 0.304; as for CGTTTATC, 0.171.
As to AGTTTATC, the “PBM E-score” value was 0.17.
To GTAGCTCA belongs -0.0732; to ACCTCGGC, 0.0761; to CCGACTCA, 0.0266.
Turning to CCAAATCC, the “PBM E-score” value amounted to 0.0309.
For CCGGAGAG, the “PBM E-score” value is 0.253.
For the sequence ACGCGGAG, the “PBM E-score” value was determined as 0.362.
In the case of AAAAAATA, the “PBM E-score” value is 0.242.
In the case of TTAATTAA, the “PBM E-score” value was determined as 0.0737.
For CGAGTCCC, the “PBM E-score” value worked out at 0.014.
Turning to CGCAAACG, the “PBM E-score” value turned out to be -0.00322.
On to CCAAGACC, for which the “PBM E-score” value was -0.261.
Turning to ATAAAATG, the “PBM E-score” value turned out to be 0.289.
As for AATCCTCG, the “PBM E-score” value amounted to -0.164.
Turning to TTCGGAAA, the “PBM E-score” value is 0.252.
Turning to CGTCGGAA, the “PBM E-score” value was 0.196.
For GTTAGTCA, the “PBM E-score” value was -0.0461.
Take ACCGGAAC: the “PBM E-score” value is 0.29.
As for CGTCCGCA, the “PBM E-score” value is -0.177.
As to ATAAAGAT, the “PBM E-score” value came out at 0.328.
To TACTCTCA belongs 0.0648; to GGGACTAA, -0.0778; to GAATTATA, 0.335.
As for ATTCCGAC, the figure is 0.219.
As for ATACATTA, the figure is 0.234.
For the sequence AGCCTCAG, the “PBM E-score” value is -0.139.
In the case of AAGCCAGG, the “PBM E-score” value is -0.253.
Regarding TAATATTA, the “PBM E-score” value turned out to be 0.313.
On to ACACTGGT, for which the “PBM E-score” value turned out to be -0.102.
For TCATCGGA, the “PBM E-score” value is 0.395.
Regarding AAATTAAT, the “PBM E-score” value was 0.292.
Take CTCCGTCC: the “PBM E-score” value came to 0.307.
As for ATACGGAT, the figure is 0.0822; as for GTAGGAGA, -0.0911.
In the case of ATTATATA, the “PBM E-score” value was determined as 0.337.
To AACTCCGC belongs 0.492; to ATCACGGC, 0.0173.
As for ACACCTCG, the figure is -0.103; as for CTCCGCAG, 0.364; as for AAGTTCTA, 0.0927.
Turning to GCGTTACC, the “PBM E-score” value was -0.158.
To AGGACATC belongs 0.0505; to CACTCTGA, -0.165; to CCTTCCGA, 0.134.
GGCCGATA: the “PBM E-score” value is -0.152.
For the sequence ATGAGTCG, the “PBM E-score” value worked out at -0.157.
As for ACGGACCG, the figure is -0.0134; as for CTGAACAC, -0.0309; as for AAATAAAT, 0.329.
In the case of CCCTCCGG, the “PBM E-score” value was determined as 0.00905.
For TCCGATAA, the “PBM E-score” value was determined as 0.387.
Regarding AGCGGACG, the “PBM E-score” value stood at -0.118.
For CATGGCAG, the “PBM E-score” value turned out to be -0.108.
For the sequence CAAAATTA, the “PBM E-score” value was 0.241.
For CCCGGAAC, the “PBM E-score” value was 0.129.
With AAATCGGT, the “PBM E-score” value stood at 0.0195.
GGATAGCA: the “PBM E-score” value was determined as 0.0461.
As to ATTATTTA, the “PBM E-score” value is 0.347.
With CCACGGAG, the “PBM E-score” value was determined as 0.365.
For ATCCGTAC, the “PBM E-score” value stood at 0.178.
On to ACCCCCGG, for which the “PBM E-score” value was -0.0829.
Regarding CTTCGGAA, the “PBM E-score” value was 0.335.
For GGCGGAGA, the “PBM E-score” value is 0.23.
As for AATTTAAC, the “PBM E-score” value is 0.255.
GCCAAGGC: the “PBM E-score” value was -0.29.
Take CATTGCTC: the “PBM E-score” value is 0.1.
Consider AGCCTTCC, for which the “PBM E-score” value worked out at -0.158.
With AGTGAACA, the “PBM E-score” value was 0.0388.
Regarding ACATTATC, the “PBM E-score” value amounted to 0.102.
As to CTGTCCTA, the “PBM E-score” value is -0.0818.
For the sequence ATAAGTCG, the “PBM E-score” value is 0.0862.

The values above are taken from the supplement of paper PMC3334620.
